Source: PubChem
Rows were chosen to be rich in hits. Some 0.73% of all compounds tested hit in one or more screens of this group.
Y pestis TopoI – Y. pestis Topo-I inhibition via cleavage products; Y. pestis Topo-I cleavage product accumulation, plate reader; activity, % at 10 µM; hit rate 0.064% among 360,000; in the data active = activity above about 50%, passing the limit was not always enough
Mtb BioA inh – inhibitors of Mycobacterium tuberculosis BioA enzyme; purified M. tuberculosis BioA enzyme, plate reader; inhibition, % at 9.99 µM; hit rate 0.096% among 360,000; in the data active = inhibition above about 40%
DUSP3 inh – DUSP3 (human) phosphatase inhibition; P51452; recombinant VHR phosphatase, pNPP absorbance; inhibition, % at 13.3 µM; hit rate 0.52% among 290,000; AID 1654; in the data active = inhibition above about 50%
Target sequence (P51452 whole entry, looked up): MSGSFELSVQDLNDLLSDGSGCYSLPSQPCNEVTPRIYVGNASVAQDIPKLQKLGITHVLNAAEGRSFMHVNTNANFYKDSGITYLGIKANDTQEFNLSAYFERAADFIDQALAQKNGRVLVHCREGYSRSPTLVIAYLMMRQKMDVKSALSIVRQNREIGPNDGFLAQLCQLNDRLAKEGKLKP
TcdB inh – TcdB glycohydrolase inhibition; P18177; TcdB glycohydrolase enzymatic assay, plate reader; inhibition, % at 9.99 µM; hit rate 0.24% among 350,000; AID 652162; in the data active = inhibition above about 10%
BH1578 lux ind – quorum light induction in luxS cqsA deficient V. cholerae; hit rate 0.16% among 350,000; AID 588436; activation, % at 18.7 µM; V. cholerae BH1578 lux reporter, luminescence, 6 h; in the data active = activation mostly above about 9.7%, no sharp cut-off
Numbers without * were called inactive; i = inactive; · = no result given.

SMILES | Y pestis TopoI | Mtb BioA inh | DUSP3 inh | TcdB inh | BH1578 lux ind
Cc1cccc(C(=O)N(Cc2nc3ccccc3c(=O)[nH]2)C2CCCCC2)c1 | 53.8* | · | 51.6* | 1.5 | -0.5
O=Nc1c(O)n(Cc2cccc(Cl)c2)c2ccccc12 | 22.7 | · | 34.5 | · | 30.4*
CCC(C(=O)NCC1CCCO1)N(C(=O)CNS(=O)(=O)c1ccccc1)c1ccc(F)cc1 (stereo not drawn) | -13.7 | -2.6 | 6.7 | -1.3 | -1.5
Cc1ccc(S(=O)(=O)N2CCCN(C(=O)c3cc4ccccc4[nH]3)CC2)cc1 | 14.3 | 0.6 | 50.0* | 0.9 | 0.6
CCOC(=O)Nc1nnc(/C=C/c2ccc(OC)cc2)s1 | 15.1 | · | 34.1 | · | -0.4
CN1CCN(CC(=O)Nc2cc(N(C)C)nc3ccccc23)CC1 | -14.3 | · | 21.2 | 12.8* | i
O=C(Cc1ccc(F)cc1)Nc1ccc(Cl)cn1 | 4.2 | -0.8 | 59.7* | 1.2 | 0.9
CC1CCCC(C)N1CC(O)COCC1COc2ccccc2O1 (stereo not drawn) | 6.7 | -0.5 | 55.2* | · | i
O=C(COc1ccccc1)NC1CCN(Cc2ccccc2)CC1 | 3.3 | · | -8.3 | · | i
CCCCCCOC(=O)CCc1c(C)nc(N)[nH]c1=O | -0.2 | 0.8 | 52.3* | · | i
COc1ccc(CCNC(=O)CC(C)S(=O)(=O)c2ccc3c(c2)NC(=O)CO3)cc1OC (stereo not drawn) | -2.7 | · | 59.1* | 1.8 | i
CCc1c(C)sc(NC(=O)c2cccs2)c1C(=O)OC(C)C | 13.7 | · | -18.8 | · | i
Cc1ccc(NC(=O)C(C)N2C(=O)C3C4CC(C(Br)C4Br)C3C2=O)cc1 (stereo not drawn) | -9.6 | 1.1 | 27.0 | · | 38.0*
COc1cc(C(=O)Nc2ccc3c(c2)OCO3)ccc1-n1cnnn1 | 3.1 | 2.5 | 22.6 | · | 0.8
COc1ccc(CNC(=O)C[C@@H]2CC[C@H]3[C@H](COc4ccc(NC(C)=O)cc4C(=O)N3C)O2)cc1 | · | 3.9 | · | -1.7 | ·
Cc1c(C(=O)c2ccc(Cl)c(Cl)c2)cnc2cc3c(cc12)OCO3 | -0.4 | · | 53.8* | · | 1.4
CO[C@H]1CN(C)C(=O)c2cc(NC(C)=O)ccc2OC[C@@H](C)N(Cc2ccccc2C(=O)O)C[C@@H]1C | · | -0.5 | · | -0.2 | ·
Cc1cccc(C(=O)OCC(=O)c2ccc3c(c2)NC(=O)CO3)c1 | -5.9 | · | · | 0.8 | -1.0
CO[C@H]1CN(C)C(=O)c2cc(NC(=O)NC3CCCCC3)ccc2OC[C@@H](C)N(C(C)=O)C[C@H]1C | · | 0.1 | · | 0.7 | ·
CCN(CC)CCCC(C)NC(=O)c1c(NC(=O)c2ccccc2)sc2c1CCCC2 (stereo not drawn) | -7.5 | 1.5 | 53.9* | 3.7 | -1.3
CN1N=C(N)c2cn(C3OC(COP(=O)(O)O)C(O)C3O)c3ncnc1c23 (stereo not drawn) | 9.1 | · | · | -14.9 | 50.0*
Cc1noc(C)c1NC(=O)N(C)C[C@H]1Oc2ccc(NC(=O)Cc3cn(C)c4ccccc34)cc2C(=O)N([C@@H](C)CO)C[C@H]1C | · | -1.3 | · | -2.6 | ·
CCCC(C(=O)NCC1CCCO1)N(C(=O)CNS(=O)(=O)c1ccccc1)c1ccc(F)cc1 (stereo not drawn) | 15.7 | -1.0 | 57.6* | 0.6 | -0.1
CC(C)Cc1[nH]c(=O)c(C#N)c2c1CCC2 | -0.2 | -1.3 | 10.7 | 49.7* | i
CNC[C@H]1OCCCC[C@H](C)Oc2ccc(NS(=O)(=O)c3c(C)noc3C)cc2C(=O)N([C@H](C)CO)C[C@H]1C | · | -0.8 | · | · | ·
SMILES | Y pestis TopoI | Mtb BioA inh | DUSP3 inh | TcdB inh | BH1578 lux ind
CSc1ncccc1C(=O)N1CCN(S(=O)(=O)c2ccccc2)CC1 | 4.3 | -0.4 | 58.5* | 0.7 | -0.3
CC1(C)CC(NC(=O)Cc2ccc(Cl)cc2)CC(C)(C)N1 | -0.1 | -1.1 | 53.3* | 1.4 | i
COCC#Cc1cnc2c(c1)C(=O)N([C@@H](C)CO)C[C@@H](C)[C@@H](CN(C)S(=O)(=O)c1cn(C)cn1)O2 | · | -2.2 | · | -0.5 | ·
O=C(CNC(=O)c1ccccc1Br)N/N=C/c1ccc(O)cc1 | 1.6 | · | 13.1 | 12.7* | -0.5
O=C(CCn1c2c(c3ccccc31)CCCC2)NNC(=O)c1ccc(Cl)c([N+](=O)[O-])c1 | -17.4 | · | 51.9* | 0.2 | -0.2
C[C@@H]1CCCCO[C@H](CN(C)C(=O)Nc2ccc3c(c2)OCO3)[C@H](C)CN([C@H](C)CO)C(=O)c2cc(NC(=O)CCC(F)(F)F)ccc2O1 | · | 1.6 | · | -0.2 | ·
COCCn1c(SCC(=O)Nc2cccc(C)c2)nnc1C(C)C | -6.0 | 1.6 | 28.0 | · | -0.3
O=C(N/N=C/c1c[nH]c2ccccc12)c1ccccc1Cl | -1.2 | 1.5 | 57.3* | 2.6 | 1.2
Cc1cc(C)c(C)c(S(=O)(=O)N2CCCCC2C(=O)O)c1C (stereo not drawn) | 13.2 | -1.2 | 27.0 | 15.0* | -0.3
COc1ccc(-c2nn(-c3ccccc3)cc2C(=O)N(C)C)cc1 | 8.6 | 0.5 | 52.6* | 0.1 | 0.5
O=C(c1ccc2c(c1)N(Cc1ccccc1)C(=O)c1ccccc1S2)N1CCCC1 | 18.2 | 2.1 | 19.7 | 34.3* | -0.3
C[C@@H]1CCCCO[C@@H](CN(C)C(=O)Nc2ccc3c(c2)OCO3)[C@@H](C)CN([C@@H](C)CO)C(=O)c2cc(NC(=O)c3ccccc3)ccc2O1 | · | · | · | 0.3 | ·
CCN(C(=O)C1CCCCC1)c1nnc(-c2cccnc2)s1 | 2.7 | 14.9 | 4.3 | · | -0.1
CC(C(=O)NC1C(=O)N2C(C(=O)O)=C(CSc3nnnn3C)CSC12)n1cc(Br)cn1 (stereo not drawn) | 6.1 | · | -19.7 | -0.8 | 3.8
Cn1c(N)c(C(=O)COC(=O)CCCN2C(=O)c3ccccc3C2=O)c(=O)n(C)c1=O | 5.2 | -1.2 | 9.1 | · | i
Cc1ccc(OCCC(=O)Nc2ccc3c(c2)OCO3)cc1 | -4.5 | -1.0 | · | 2.8 | -0.5
Cc1ccc(C(=O)NC(=S)NNC(=O)CC#N)cc1 | -1.9 | · | 13.9 | 12.0* | 5.6
O=C(N/N=C/c1cccc([N+](=O)[O-])c1)c1ccc(Br)cc1 | 9.6 | · | 56.9* | 10.9* | -0.3
COCC#Cc1cnc2c(c1)C(=O)N([C@@H](C)CO)C[C@@H](C)[C@@H](CN(C)S(=O)(=O)c1ccccc1)O2 | · | 0.3 | · | -0.1 | ·
COc1ccc(S(=O)(=O)Nc2ccc3c(c2)C(=O)N([C@@H](C)CO)C[C@@H](C)[C@@H](CN(C)S(C)(=O)=O)OCCCC[C@@H](C)O3)cc1 | · | -1.0 | · | -1.9 | ·
COc1cccc(/C=C/C(=O)OCC(=O)c2ccc[nH]2)c1 | 5.6 | 0.9 | · | -1.2 | -0.5
O=C(Cn1ccc2ccccc2c1=O)NCCC(=O)N1CCN(c2ccccc2)CC1 | 3.2 | -0.4 | 53.3* | -2.1 | -0.2
C[C@H](CO)N1C[C@H](C)[C@H](CN(C)Cc2ccc(C(=O)O)cc2)Oc2ccc(NC(=O)Cc3ccccc3)cc2CC1=O | · | 0.9 | · | 1.1 | ·
O=C(CC1CC1)Nc1ccc2c(c1)[C@H]1C[C@@H](CC(=O)N3CCOCC3)O[C@H](CO)[C@H]1O2 | · | -2.4 | · | · | ·
CCNc1ccc(S(=O)(=O)NCCN(C)C)cc1[N+](=O)[O-] | 0.0 | · | 4.7 | 1.1 | i
COCC(=O)N[C@H]1CC[C@@H](CC(=O)NCc2ccc(Cl)cc2)O[C@H]1CO | · | -1.3 | · | · | ·
